Test [1] is described as follows: P-glycoprotein substrates identified in KB-8-5-11 adenocarcinoma cell line, qHTS therapeutic library screen (AID 1346987). Note: series mostly up to about 44 µM. The method in brief:
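Steps: plate 500 KB-8-5-11 cells/well in DMEM + 10% FCS (colchicine removed); pin compounds in dose-response; incubate 72 h, 37 degree C, 5% CO2; add CellTiter-Glo, 5 min; read luminescence.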
(In general: In qHTS, concentration-response curves come from the screen itself.)

Test [2] concerns the target Glutathione peroxidase 1 (Homo sapiens) (UniProt P07203). Nature of the test: Primary qHTS Assay for Inhibitors of Recombinant Selenoprotein Glutathione Peroxidase 1 (GPX1) (AID 1845191). The method, boiled down: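 Recombinant GPX1 (10 nM final) was preincubated with compound for 30 min at room temperature, then reacted with 1 mM GSH, 0.5 mM CHP, 0.5 mM NADPH and 100 nM glutathione reductase; NADPH fluorescence (340/450 nm) was read at 0 and 15 min.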

Inconclusive results are not listed. A call without a number means that no potency is given here. Calls of active or inactive are those of the source. Calls come from the whole dose curve; as a rule, active = well fitted inhibition curve with a large enough effect; inconclusive = small, poorly fitted or top-dose-only effect; inactive = flat fitted curve, though single readings scatter.
Note: nearly all actives have a fitted effect of over 65% in size.

Glutathione peroxidase 1 (Homo sapiens), sequence (P07203 whole entry, looked up): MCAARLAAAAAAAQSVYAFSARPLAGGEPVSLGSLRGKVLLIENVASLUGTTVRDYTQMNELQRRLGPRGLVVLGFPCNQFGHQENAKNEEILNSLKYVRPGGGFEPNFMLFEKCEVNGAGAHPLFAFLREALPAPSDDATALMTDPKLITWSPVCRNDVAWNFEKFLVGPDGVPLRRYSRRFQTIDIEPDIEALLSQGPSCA

Take `CNC(=O)c1ccc(-c2cnc3cnc(C(=O)N(C)c4ccc(Cl)cc4)cn23)cc1`: the Potency entry in test [1] and in test [2] was “inactive” each time.

The record behind these values is PubChem BioAssay (NCATS).
